Consider 16 compounds from paper PMC11062922 (Nature Chemical Biology, 2023).

Set-up in all cases: species or system human, MV4-11 + K-562 + COLO205 + SK-N-BE2 + OVCAR-8
Experiment [1] relates to ADCK1. To be noted: read-out: apparent Kd; compound concentrations: 100 nM and 1000 nM (sheet 'Samples'), CATDS: 0.121280285214534; n = 1.
For experiment [2], the system named is MAPK8. To be noted: read-out: apparent Kd, compound concentrations: 100 nM and 1000 nM (sheet 'Samples'), n = 1.
Experiment [3] has as its system PRKX. To be noted: read-out: apparent Kd, n = 1.
The subject of experiment [4] is TNIK. To be noted: read-out: apparent Kd, n = 1.
The test system of experiment [5] is RIOK2. To be noted: read-out: apparent Kd, compound concentrations: 100 nM and 1000 nM (sheet 'Samples'), n = 1.
In experiment [6] the test system is CDK17. To be noted: read-out: apparent Kd, n = 1.
The subject of experiment [7] is CSNK1A1. To be noted: read-out: apparent Kd; compound concentrations: 100 nM and 1000 nM (sheet 'Samples'), CATDS: 1.2484395279946501E-2; n = 1.
The test system of experiment [8] is CSNK1E. To be noted: read-out: apparent Kd, compound concentrations: 100 nM and 1000 nM (sheet 'Samples'), n = 1.
Experiment [9] has as its system HCK. To be noted: read-out: apparent Kd; compound concentrations: 100 nM and 1000 nM (sheet 'Samples'), CATDS: 6.5481840851314196E-3; n = 1.
Experiment [10] concerns MARK2. To be noted: read-out: apparent Kd, n = 1.
In experiment [11] the test system is PHKG2. To be noted: read-out: apparent Kd; compound concentrations: 100 nM and 1000 nM (sheet 'Samples'), CATDS: 8.6754793941291007E-3; n = 1.
Experiment [12] concerns PRKAA2. To be noted: read-out: apparent Kd, compound concentrations: 100 nM and 1000 nM (sheet 'Samples'), n = 1.
In experiment [13] the test system is ROCK2. To be noted: read-out: apparent Kd; compound concentrations: 100 nM and 1000 nM (sheet 'Samples'), CATDS: 8.2952674328971108E-3; n = 1.
For experiment [14], the system named is STK16. To be noted: read-out: apparent Kd, compound concentrations: 100 nM and 1000 nM (sheet 'Samples'), n = 1.
Experiment [15] concerns STK3. To be noted: read-out: apparent Kd, compound concentrations: 100 nM and 1000 nM (sheet 'Samples'), n = 1.
The test system of experiment [16] is MAPK10. To be noted: read-out: apparent Kd, compound concentrations: 100 nM and 1000 nM (sheet 'Samples'), n = 1.
Where [17] appears, read: compound concentrations:100 nM and 1000 nM (sheet 'Samples').

Where two headings read alike, the source gives them in different places.

Regarding `Cc1n[nH]c2cc(Nc3ccnc(Nc4cccc(CN5CCOCC5)c4)n3)ccc12` [GW682569X], the results for the potency estimated from few doses in experiment [1] and in experiment [2] (CATDS: 8.8519756402374403E-2) were 760 nM and 1870 nM, respectively.
As for `O=C1N=C(NCc2cccs2)O/C1=C\c1ccc2ncccc2c1` [RO4624208-000], the potency estimated from few doses was 966 nM in experiment [3] (compound concentrations: 100 nM and 1000 nM (sheet 'Samples'), CATDS: 5.4979506066670798E-2); 2330 nM in experiment [4] (compound concentrations: 100 nM and 1000 nM (sheet 'Samples'), CATDS: 4.4189138056131998E-2).
In the case of `CNCc1ccc(-c2cc(-c3nc(-c4ccc(S(=O)(=O)C(C)C)cc4)cnc3N)on2)cc1` [VE-822], the potency estimated from few doses in experiment [4] (setting [17]) is 1650 nM.
On to `COC(=O)c1cccc(NC(=O)NC2CCN(c3ccnc(Nc4cc(OC)c(OC)c(OC)c4)n3)C2)c1` (stereo not shown) [GSK1379767A], for which, in experiment [5] (CATDS: 9.3299595876540298E-2), the potency estimated from few doses is 2110 nM.
Take `O=C(O)C(F)(F)F.O=C(O)C(F)(F)F.O=c1[nH]ccc2nc(N[C@@H]3CCCNC3)nc(Nc3ccc(S(=O)(=O)N4CCOCC4)cc3)c12.O=c1[nH]ccc2nc(N[C@@H]3CCCNC3)nc(Nc3ccc(S(=O)(=O)N4CCOCC4)cc3)c12` [GSK2177277A]: the potency estimated from few doses in experiment [6] (compound concentrations: 100 nM and 1000 nM (sheet 'Samples'), CATDS: 6.5557639532583699E-3) was 1380 nM; in [7] it was 150 nM; in experiment [8] (CATDS: 1.0000373505011199E-2), 274 nM; in [9] it was 1390 nM; in [10] (compound concentrations: 100 nM and 1000 nM (sheet 'Samples'), CATDS: 1.4475960848297199E-2) it was 105 nM; in experiment [11] it was 430 nM. For the same compound, the potency estimated from few doses in experiment [12] (CATDS: 4.4200978243391198E-2) was 13.7 nM; in [3] (compound concentrations: 100 nM and 1000 nM (sheet 'Samples'), CATDS: 7.1625839917235003E-3), 897 nM; in experiment [5] (CATDS: 6.0080792942577401E-3) it was 2350 nM; in experiment [13], 503 nM; in experiment [14] (CATDS: 8.3784020222335102E-3), 485 nM; in [15] (CATDS: 4.2815354509816599E-2), 14.4 nM. Moreover, the potency estimated from few doses in [4] (compound concentrations: 100 nM and 1000 nM (sheet 'Samples'), CATDS: 6.517178775647E-3) is 1420 nM.
As to `CN[C@H](C#Cc1c(F)ccc2c1/C(=C/c1[nH]ccc1OC)C(=O)N2)CO.Cl` [RO0283049-001], the potency estimated from few doses is 797 nM in [6] (compound concentrations: 100 nM and 1000 nM (sheet 'Samples'), CATDS: 2.52216381525E-2); 751 nM in [16] (CATDS: 2.5716910898498702E-2); 951 nM in experiment [2] (CATDS: 2.3865575859687099E-2); 1240 nM in experiment [12] (CATDS: 2.2132106558792702E-2); 1110 nM in [14] (CATDS: 2.2828381206070801E-2); 733 nM in [15] (CATDS: 2.5923871339058099E-2).
As for `O=C1N=C(N[C@H](CO)c2ccccc2)S/C1=C\c1ccc2ncccc2c1` [RO4554339-000], in experiment [3] (compound concentrations: 100 nM and 1000 nM (sheet 'Samples'), CATDS: 0.109723190232525), the potency estimated from few doses is 705 nM.
In the case of `CNCC1CCn2c(c(C3=C(c4cn(C)c5ccccc45)C(=O)NC3=O)c3ccccc32)C1` (stereo not shown) [RO0318676-000], in experiment [6] (compound concentrations: 100 nM and 1000 nM (sheet 'Samples'), CATDS: 2.8092729884281801E-2), the potency estimated from few doses was 1740 nM.
Regarding `NS(=O)(=O)c1ccc(NC=C2C(=O)Nc3ccc4ncsc4c32)cc1` [GW589933X], the potency estimated from few doses in [6] (compound concentrations: 100 nM and 1000 nM (sheet 'Samples'), CATDS: 2.5834512792532401E-2) is 479 nM; in [8] (CATDS: 1.7679596648165999E-2), 1500 nM; in [15] (CATDS: 3.1819272048607197E-2) it was 295 nM; in [4] (compound concentrations: 100 nM and 1000 nM (sheet 'Samples'), CATDS: 5.8590994029209698E-2), 89.2 nM.
For the compound `CC(C)(CO)CNC(=O)c1ccc2c(c1)/C(=N/Nc1ccc(S(N)(=O)=O)cc1)C(=O)N2` [GW301784X], the potency estimated from few doses in [6] (setting [17]) is 212 nM.
As to `NS(=O)(=O)c1ccc(N/C=C2\C(=O)Nc3ccc4ncsc4c32)cc1` [GW297361X], the potency estimated from few doses in experiment [6] (compound concentrations: 100 nM and 1000 nM (sheet 'Samples'), CATDS: 3.2920302363338198E-2) is 1410 nM; in [15] (CATDS: 4.8533419751013301E-2), 558 nM; in experiment [4] (compound concentrations: 100 nM and 1000 nM (sheet 'Samples'), CATDS: 3.6664419763171099E-2) it was 1050 nM.
Consider `COc1cc[nH]c1/C=C1\C(=O)Nc2ccc([N+](=O)[O-])c(N3CC[C@@H](O)C3)c21` [RO0504985-000], for which the potency estimated from few doses in [6] (compound concentrations: 100 nM and 1000 nM (sheet 'Samples'), CATDS: 2.9599513328136099E-2) was 2050 nM; in experiment [16] (CATDS: 3.16649097319332E-2) it was 1540 nM; in [14] (CATDS: 3.4591069451125701E-2), 1100 nM.
For `COc1cc2ncn(-c3cc(OCc4ccccc4S(C)(=O)=O)c(C#N)s3)c2cc1OC` [GSK319347A], the potency estimated from few doses in experiment [4] (compound concentrations: 100 nM and 1000 nM (sheet 'Samples'), CATDS: 7.3332449024222507E-2) is 2280 nM.
As for `COc1cccc(C2=C(c3c(C)n(C)c4ccccc34)C(=O)NC2=O)c1` [RO3300167-000], the potency estimated from few doses in experiment [15] (CATDS: 0.106754068539186) is 824 nM.
On to `Nc1nccc(-c2ccc3c(N)n[nH]c3c2)n1` [GSK1034945A], for which the figures for the potency estimated from few doses in experiment [10] (setting [17]) and in experiment [3] (setting [17]) were 1440 nM and 1040 nM, respectively.
`NS(=O)(=O)c1ccc(N/N=C2\C(=O)Nc3ccc(-c4cnco4)cc32)cc1` [GW276655_KCGS]: the potency estimated from few doses in experiment [4] (setting [17]) was 1940 nM.
